From PubChem
TDP1 cell noCPT: qHTS for Inhibitors of human tyrosyl-DNA phosphodiesterase 1 (TDP1): qHTS in cells in absence of CPT | DT40 Tdp1-/- hTDP1 cells, no CPT, ATP luminescence, 48 h | Potency, µM (highest dose often 46.2 µM), for inactives: top-dose activity change, negative = growth inhibition, usual class: inhibitors | hit rate 15% among 420,000; further: potency means the concentration at half of the fitted maximal effect; on the % scale 0 is the no-effect control and ±100 the full control effect; nearly all actives have a fitted effect of over 55% in size
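Camptothecin absent (DMSO only). Human TDP1-complemented DT40 knockout cells, 400 cells/well, 37 °C for minimum 48 hr; ATP measured via CellTiter-Glo, 30 min dark incubation, luminescence.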
IL-1B inflam inh: qHTS for Inhibitors of Inflammasome Signaling: IL-1-beta AlphaLISA Primary Screen; hit rate 4.7% among 360,000; activity change, % at 57.5 µM; AID 743279, 2014; THP-1 LPS/ATP IL-1B secretion, AlphaLISA, 16 h; active compounds read low; in the data active means activity change below about -50%; inconclusive means mostly about -30% to -49%; further: on the % scale 0 is the no-effect control and ±100 the full control effect
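THP-1 cells pretreated 1 hr with compounds (up to 57.5 uM final), then stimulated with LPS (250 ng/mL final) plus ATP (1.25 mM final); secreted IL-1B measured by AlphaLISA after 16 hr, decreased signal indicating inhibition.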
TDP1 inh: qHTS Assay for Inhibitors of Tyrosyl-DNA Phosphodiesterase (TDP1). hit rate 0.28% among 350,000. recombinant TDP1, AlphaScreen DNA substrate cleavage. Tyrosyl-DNA phosphodiesterase 1 (Homo sapiens), Q9NUW8. Potency, µM (doses to about 130 µM), without a hit: top-dose activity change, negative = inhibition, hits mostly inhibitors; further: potency means the concentration at half of the fitted maximal effect; on the % scale 0 is the no-effect control and ±100 the full control effect; nearly all actives have a fitted effect of over 40% in size
Target sequence (Q9NUW8 whole entry, looked up): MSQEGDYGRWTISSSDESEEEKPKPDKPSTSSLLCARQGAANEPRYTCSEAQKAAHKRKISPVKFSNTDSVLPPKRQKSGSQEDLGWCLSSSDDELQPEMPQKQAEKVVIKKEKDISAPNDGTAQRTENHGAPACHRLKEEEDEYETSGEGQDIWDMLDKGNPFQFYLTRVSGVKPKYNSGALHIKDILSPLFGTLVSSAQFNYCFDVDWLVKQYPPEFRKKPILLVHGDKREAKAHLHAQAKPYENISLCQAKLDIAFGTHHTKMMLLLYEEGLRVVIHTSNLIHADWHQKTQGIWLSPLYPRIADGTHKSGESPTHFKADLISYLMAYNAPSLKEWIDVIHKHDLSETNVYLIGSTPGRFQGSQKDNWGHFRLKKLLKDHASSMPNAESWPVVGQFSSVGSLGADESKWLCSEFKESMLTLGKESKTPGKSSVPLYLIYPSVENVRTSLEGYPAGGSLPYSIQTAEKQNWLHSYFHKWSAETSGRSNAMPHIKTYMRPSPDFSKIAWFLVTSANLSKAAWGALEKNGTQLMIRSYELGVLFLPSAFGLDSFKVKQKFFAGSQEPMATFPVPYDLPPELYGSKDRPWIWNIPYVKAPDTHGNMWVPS
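Steps: enzyme plus compound, 15 min RT; add biotin/phosphotyrosine-FITC oligonucleotide (15 nM final), react 5 min; add donor/acceptor beads (10 ug/ml final), 10 min; read AlphaScreen. Tdp1 at 1 nM final.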
DT40 TDP1 CPT: qHTS for Inhibitors of human tyrosyl-DNA phosphodiesterase 1 (TDP1): qHTS in cells in presence of CPT. chicken DT40 Tdp1-/-;hTDP1 cells + 20 nM CPT, ATP luminescence, 48 h. Potency, µM (series often up to 46.2 µM), inactives show at the top dose activity change, negative = growth inhibition, most hits filed as inhibitors. hit rate 12% among 420,000. AID 686979, 2013; further: potency means the concentration at half of the fitted maximal effect; on the % scale 0 is the no-effect control and ±100 the full control effect; nearly all actives have a fitted effect of over 55% in size
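Chicken DT40 Tdp1-/- cells stably complemented with human TDP1 were seeded at 400 cells/well in medium containing 20 nM camptothecin, exposed to pin-transferred compounds, and grown at 37 °C for at least 48 hr. Viability was read as ATP luminescence.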
HepG2 viability: qHTS for Inhibitors of TGF-b: Cytotox Counterscreen. AID 588856, 2011. hit rate 0.76% among 410,000. Potency, µM (top dose mostly 46.1 µM), without a hit: top-dose activity change, negative = cytotoxicity, actives largely listed as cytotoxic. HepG2 CAGA-GFP viability, ATP luminescence, 18 h; further: potency means the concentration at half of the fitted maximal effect
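HepG2 CAGA-GFP cells (1000/well, DMEM with 1% FBS) received compound, then TGF-beta at 500 pg/mL final, and were incubated 18 hours at 37 degrees C. Viability was read by CellTiter-Glo luminescence. Media-only wells were set as complete cell-killing and DMSO as no toxicity.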
TGFb SMAD3 inh: qHTS for Inhibitors of TGF-b | HepG2 CAGA-GFP TGF-b/SMAD3 reporter, GFP fluorescence, 18 h; TGF-beta stimulated, 500 pg/mL final | Potency, µM (doses to about 46.1 µM), without a hit: at the highest dose activity, negative = inhibition, usual class: inhibitors | hit rate 1.2% among 410,000; further: potency means the concentration at half of the fitted maximal effect; on the % scale 0 is the no-effect control and ±100 the full control effect; nearly all actives have a fitted effect of over 65% in size
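First, reporter cells (HEPG2 CAGA-GFP) rested 2 h at 37 degrees C. Next, compounds were pinned in and TGF-beta added to 500 pg/mL final. After 18 h, GFP was imaged per cell and summed per well.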
* marks the source's active call; other numbers are inactive results; ? = inconclusive; nt = no result given; [ ] = dose if it differs, or a comment. The list is not random: actives were taken first. Their share in the collection is about 18%. Unless noted, the call rests on the fitted dose curve; in most records, active means well fitted curve in the direction sought with a large enough effect; inconclusive means small, poorly fitted or top-dose-only effect, or another doubt; inactive means no such curve, though single readings can be large; an effect the other way counts as inactive or inconclusive.

SMILES | TDP1 cell noCPT | IL-1B inflam inh | TDP1 inh | DT40 TDP1 CPT | HepG2 viability | TGFb SMAD3 inh
Cc1ccc(C)c(NC(=O)c2cc(S(=O)(=O)NCCC3=CCCCC3)ccc2F)c1 | 20.6µM* | nt | 10.4% | ? | -20.5% | ?
C/C(=N\NC(=O)c1nn(C)c(C)c1Br)c1cccc(NC(=O)c2ccc(F)cc2)c1 | 16.4µM* | 0.0 | 3.2% | ? | 2.5% | -10.6%
Cc1cc(NC(=O)c2ccc3c(c2)OCCO3)cc(-c2nc3ccccc3o2)c1O | nt | nt | 1.9% | nt | -7.6% | -1.7%
COc1ccc(-c2cc3nc(NCCCN(C)C)n(C)c(=O)c3s2)cc1OC | ? | -14.9 | nt | ? | 11.4% | 11.8%
CC(C)COC(=O)N(C)C[C@@H]1OCc2cnnn2CCCC(=O)N([C@H](C)CO)C[C@@H]1C | 4.7% | 44.3 | nt | -0.7% | 0.2% | 0.6%
COc1ccc(-c2[nH]ncc2CN2CCC(OCc3ccccn3)CC2)c(F)c1 | -1.9% | 9.9 | nt | -6.7% | 4.4% | -4.3%
CCc1ccc(CN2CCC(n3nccc3NC(=O)c3ccccc3OC)CC2)o1 | ? | -24.5 | nt | ? | -3.6% | -9.0%
CC(C)(C)c1ccc(S(=O)(=O)NNC(=O)C2CCN(Cc3cccc(F)c3)CC2)cc1 | -11.8% | -54.2* | 0.0% | -3.0% | -30.1% | ?
CCOC(=O)C1CCN(c2ncnc3c(C)csc23)CC1 | 13µM* | -6.2 | 1.3% | ? | -27.8% | 17.8%
CCc1nc2cc(C(=O)N3CCCN(C=O)CC3)cc(NC(=O)c3ccccc3OC)c2n1C | -11.7% | nt | nt | 15.0%[9.04 µM] | nt | nt
O=C(CN1C(=O)NC2(CCc3ccccc32)C1=O)c1ccc(Br)cc1 (configuration not stated) | -26.1% | -58.8* | 5.6% | ? | -15.8% | -3.3%
COc1cccc(Nc2ncccc2C(=O)Nc2ccccc2)c1 | 2.6% | ? | 3.8% | -27.2% | -20.2% | 0.0%
CCOC(=O)c1c(-c2ccccc2)oc2ccc(O)c(CN3CCN(C)CC3)c12 | 2.31µM* | nt | 5.1% | 2.06µM* | -46.7% | ?
CC(C)CN1CCC(=O)N([C@H](CSc2ccc(Br)cc2)Cc2ccccc2)CC1 | 18.4µM* | -53.3* | -2.4% | 14.6µM* | -13.2% | -12.1%
CCC(C(=O)NCc1ccc2c(c1)CCN2C(=O)c1ccc(F)cc1)c1ccccc1 (configuration not stated) | 0.9% | nt | 7.4% | 3.7% | 0.9% | -1.1%
CCOC(=O)C1OC1C(=O)N[C@@H](CC(C)C)C(=O)NCCC(C)C (some centres not stated) | nt | nt | 5.6% | nt | nt | nt
Cc1ccc2c(=O)n3c(nc2c1)C(Cc1ccc(O)cc1)NC(=O)c1cc2ccccc2cc1-3 (configuration not stated) | 18.4µM* | -3.4 | nt | ? | -31.8% | ?
CCc1ccc(NC(=O)Cn2c(=O)n(-c3ccc(OC)cc3)c(=O)c3ccc(C(=O)NCc4ccc(C)cc4)cc32)cc1 | 7.31µM* | nt | -2.3% | 10.3µM* | -17.5% | 0.0%
O=C(NCCC1CCCCN1S(=O)(=O)c1cccs1)C(=O)Nc1ccccc1F (configuration not stated) | 23.1µM* | 4.0 | -2.7% | ? | -9.2% | 9.2%
O=[N+]([O-])c1ccccc1S(=O)(=O)n1nnc2ccccc21 | -25.2% | 3.4 | -0.6% | -7.9% | 7.1% | 4.8%
COc1ccccc1CNC(=O)c1cc2sccc2n1Cc1ccc(F)cc1 | 23.1µM* | nt | -1.3% | 20.6µM* | -41.3% | ?
N#CCCN1CCN(C(=S)c2ccc(-c3ccc(Cl)cc3)o2)CC1 | ? | -13.1 | 4.8% | ? | -6.8% | -15.9%
O=C(NCCn1cc(SCc2ccccc2)c2ccccc21)c1ccccc1F | ? | -27.0 | 1.3% | 20.6µM* | -22.0% | ?
CCN(c1ccccc1)S(=O)(=O)c1ccc(C(=O)N(CCN(C)C)c2nc3c(F)cc(F)cc3s2)cc1 | nt | nt | 9.3%[56.1 µM] | nt | nt | nt
CCCNC(=O)C1(C)CCCN(C(=O)c2ccc(F)cc2Cl)C1 (configuration not stated) | -1.2% | 15.4 | nt | 1.4% | -2.0% | -5.4%
SMILES | TDP1 cell noCPT | IL-1B inflam inh | TDP1 inh | DT40 TDP1 CPT | HepG2 viability | TGFb SMAD3 inh
CCc1nnc(NC(=O)c2c(-c3ccccc3)noc2C)s1 | -7.3% | 4.7 | nt | -21.6% | -7.1% | 0.3%
COc1ccc(-c2nc3scc(CCNS(=O)(=O)c4ccc5c(c4)OCCO5)n3n2)cc1OC | 20.6µM* | nt | 5.2% | ? | 2.8% | 0.0%
CC1=NOC(=O)/C1=C/c1ccc(O)c(Cl)c1 | 9.2µM* | -11.6 | nt | ? | 1.4% | -2.0%
CC(C)(C)OC(=O)N1CCC(c2c(C(=O)N3CCCCC3)cnn2-c2cccc(F)c2)CC1 | -6.1% | nt | -2.1% | 3.5% | 0.0% | 12.9%
Cc1ccc(C(=O)c2cn(Cc3ccccc3C)c3nc(C)ccc3c2=O)cc1 | 20.6µM* | nt | 4.5% | 20.6µM* | -22.3% | ?
CC(C)(C)c1ccc(-c2nc(SCCOc3ccc(Cl)cc3)n3[nH]c(=O)cc3n2)cc1 | -79.9% | nt | 5.3% | 18.4µM* | -56.2% | -13.8%
Cc1ccc2oc(=O)c3cnn(CC(=O)NCCN(C)C)c3c2c1 | -4.4% | -6.9 | 0.0% | -4.0% | 5.7% | -6.3%
Fc1cnc(N/N=C/c2ccc(-c3ccc(Br)cc3)o2)nc1N1CCOCC1 | 2.9% | 50.5 | 8.3% | 10.9% | -15.1% | -9.3%
COCCNC(=S)NNc1ccccc1[N+](=O)[O-] | 4.0% | -8.4 | 5.8% | 1.7% | -21.0% | -20.0%
